# High-throughput results as filed in PubChem.
# IL1B secr inh: qHTS for Inhibitors of Inflammasome Signaling: IL-1-beta AlphaLISA Primary Screen; activity change, % at 57.5 µM; THP-1 LPS/ATP IL-1B secretion, AlphaLISA, 16 h; active compounds read low; 360,000 compounds, 4.7% hits; in the data active means activity change below about -50%; inconclusive means mostly about -30% to -49%; further: on the % scale 0 is the no-effect control and ±100 the full control effect
#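 THP-1 cells pretreated 1 hr with compounds (up to 57.5 uM final), then stimulated with LPS (250 ng/mL final) plus ATP (1.25 mM final); secreted IL-1B measured by AlphaLISA after 16 hr, decreased signal indicating inhibition.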
# TDP1 cell noCPT: qHTS for Inhibitors of human tyrosyl-DNA phosphodiesterase 1 (TDP1): qHTS in cells in absence of CPT. DT40 Tdp1-/- hTDP1 cells, no CPT, ATP luminescence, 48 h. Potency, µM (series often up to 46.2 µM), inactives show at the top dose activity change, negative = growth inhibition, actives largely listed as inhibitors. 420,000 compounds, 15% hits; further: potency means the concentration at half of the fitted maximal effect; on the % scale 0 is the no-effect control and ±100 the full control effect; nearly all actives have a fitted effect of over 55% in size
#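 Chicken DT40 Tdp1-/- cells stably complemented with human TDP1 were seeded at 400 cells/well with DMSO in place of 20 nM camptothecin. After compound pinning, cells grew at least 48 hr at 37 °C; viability read by CellTiter-Glo luminescence.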
# TDP1 cell CPT: qHTS for Inhibitors of human tyrosyl-DNA phosphodiesterase 1 (TDP1): qHTS in cells in presence of CPT; chicken DT40 Tdp1-/-;hTDP1 cells + 20 nM CPT, ATP luminescence, 48 h; 420,000 compounds, 12% hits; Potency, µM (titrated, usually from 46.2 µM), for inactives: top-dose activity change, negative = growth inhibition, usual class: inhibitors; AID 686979, 2013; further: potency means the concentration at half of the fitted maximal effect; on the % scale 0 is the no-effect control and ±100 the full control effect; nearly all actives have a fitted effect of over 55% in size
#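 Chicken DT40 Tdp1-/- cells stably complemented with human TDP1 were seeded at 400 cells/well in medium containing 20 nM camptothecin, exposed to pin-transferred compounds, and grown at 37 °C for at least 48 hr. Viability was read as ATP luminescence.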
# TDP1 inh: qHTS Assay for Inhibitors of Tyrosyl-DNA Phosphodiesterase (TDP1) | 350,000 compounds, 0.28% hits | Potency, µM (titrated, usually from 130 µM), without a hit: top-dose activity change, negative = inhibition, most hits filed as inhibitors | recombinant TDP1, AlphaScreen DNA substrate cleavage; further: potency means the concentration at half of the fitted maximal effect; on the % scale 0 is the no-effect control and ±100 the full control effect; nearly all actives have a fitted effect of over 40% in size
# Target sequence (Q9NUW8 whole entry, looked up): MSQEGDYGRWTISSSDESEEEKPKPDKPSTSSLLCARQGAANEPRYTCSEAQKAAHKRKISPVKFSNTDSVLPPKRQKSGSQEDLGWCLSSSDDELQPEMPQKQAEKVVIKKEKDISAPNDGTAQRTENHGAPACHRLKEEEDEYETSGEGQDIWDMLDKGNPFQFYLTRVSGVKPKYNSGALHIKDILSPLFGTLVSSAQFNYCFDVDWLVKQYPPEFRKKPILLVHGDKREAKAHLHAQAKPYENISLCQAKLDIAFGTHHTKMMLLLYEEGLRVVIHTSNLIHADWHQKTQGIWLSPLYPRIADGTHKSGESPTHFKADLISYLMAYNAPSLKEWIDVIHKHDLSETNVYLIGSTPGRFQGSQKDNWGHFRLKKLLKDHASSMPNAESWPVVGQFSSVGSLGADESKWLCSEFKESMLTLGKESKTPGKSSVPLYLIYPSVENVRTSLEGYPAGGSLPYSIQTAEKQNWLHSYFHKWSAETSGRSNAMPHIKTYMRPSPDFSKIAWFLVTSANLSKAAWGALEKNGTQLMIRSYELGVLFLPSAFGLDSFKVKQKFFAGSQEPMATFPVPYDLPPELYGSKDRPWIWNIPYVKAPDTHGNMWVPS
#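 Enzyme-compound mixtures sat 15 min at room temperature, followed by a 5 min reaction with 15 nM final substrate and 10 min with AlphaScreen beads. Recombinant human Tdp1 was used at 1 nM final.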
# HepG2 tox: qHTS for Inhibitors of TGF-b: Cytotox Counterscreen; HepG2 CAGA-GFP viability, ATP luminescence, 18 h; Potency, µM (titrated, usually from 46.1 µM), for inactives: top-dose activity change, negative = cytotoxicity, actives largely listed as cytotoxic; 410,000 compounds, 0.76% hits; AID 588856, 2011; further: potency means the concentration at half of the fitted maximal effect
#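 CellTiter-Glo luminescence gave cytotoxicity after 18 hours at 37 degrees C. The cells were HepG2 CAGA-GFP in 1% FBS DMEM, stimulated with 500 pg/mL TGF-beta after compound addition. %Activity was normalised to no-cell wells (complete cell-killing) and DMSO (no toxicity), and curves were fitted and classified.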
# TGFb SMAD3 inh: qHTS for Inhibitors of TGF-b | HepG2 CAGA-GFP TGF-b/SMAD3 reporter, GFP fluorescence, 18 h; TGF-beta stimulated, 500 pg/mL final | Potency, µM (highest dose often 46.1 µM), for inactives: top-dose activity, negative = inhibition, usual class: inhibitors | 410,000 compounds, 1.2% hits | AID 588855, 2011; further: potency means the concentration at half of the fitted maximal effect; on the % scale 0 is the no-effect control and ±100 the full control effect; nearly all actives have a fitted effect of over 65% in size
#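 Inhibition of TGF-beta-driven CAGA-GFP reporter expression in HEPG2 cells is measured by cellular GFP fluorescence after 18 h stimulation with 500 pg/mL recombinant TGF-beta in 1% FBS medium at 37 degrees C.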
# The depositor's hits bear a star; ? = inconclusive; nt = not tested or not shown; [ ] = remark or other dose. This is a sample that favours compounds with a hit; in the whole collection about 18% have one here. Unless noted, the call rests on the fitted dose curve; in most records, active means well fitted curve in the direction sought with a large enough effect; inconclusive means small, poorly fitted or top-dose-only effect, or another doubt; inactive means no such curve, though single readings can be large; an effect the other way counts as inactive or inconclusive.
SMILES,IL1B secr inh,TDP1 cell noCPT,TDP1 cell CPT,TDP1 inh,HepG2 tox,TGFb SMAD3 inh
CNC(=O)Oc1ccccc1C(=O)Nc1ccccc1,nt,?,?,-2%,nt,nt
Cc1ccc(C)c(-n2c(C)nc3ccccc3c2=O)c1,13,?,?,nt,0%,0%
C=CCn1c(O)c(C(CC)=NCCc2c[nH]c3ccccc23)c(=O)[nH]c1=O,33,16µM*,?,3%,-26%,-20%
COc1ccc(O)c2c(=O)c3c(OC)cc4c(c3oc12)C1C=COC1O4 (stereo unspecified),21,0.92µM*,1.3µM*,5%,nt,?
O=C(Cc1ccc(Cl)c(Cl)c1)Nc1cccnc1,-6,?,-19%,-2%,-7%,-5%
COc1ccc(CN2Cc3cnnn3-c3ccccc3C2c2ccccc2)cc1 (stereo unspecified),6,16µM*,16µM*,nt,-1%,-15%
O=C1c2ccccc2-c2cc3ccccc3cc21,-9,?,-25%,nt,-2%,4%
CCN1C[C@]2(C)CCC(OC)[C@@]34C5C[C@@H]6CC[C@@](O)(C5C(=O)O6)[C@@H](C(O)C23)[C@@H]14 (stereo partly specified),nt,nt,nt,6%,nt,nt
O=C(Nc1cccc2ccccc12)c1nn(C23CC4CC(CC(C4)C2)C3)cc1Br,-3,16µM*,23µM*,-5%,-7%,?
COc1cc(OC)cc(C(=O)Nc2ccc(Cl)cc2C(=O)c2ccccc2Cl)c1,nt,-25%,-16%,0%[12.3 µM],-23%,-8%
N#CCc1ccccc1,nt,nt,nt,8%,nt,nt
O=C(OCc1c(-c2ccccc2)ncc2ccccc12)c1ccc(C(F)(F)F)cc1,18,5.8µM*,?,0%,2%,-4%
CC(=NCCC(c1ccccc1)c1ccccc1)c1c(O)n(C)c(=O)n(C)c1=O,47,13µM*,21µM*,0%,-14%,-16%
O=C(c1ccncc1)N1CCC[C@@]2(CCN(Cc3nccs3)C2)C1,nt,-23%,10%,nt,nt,nt
COC1=C(C)C(=O)c2c(c(COC(N)=O)c3n2C[C@@H]2[C@@H]3N2C)C1=O (stereo partly specified),nt,0.025µM*,0.1µM*,nt,7.1µM*,4.5µM*
CC1CC2CCC(O2)C(C)C(=O)OC(C)CC2CCC(O2)C(C)C(=O)OC(C)CC2CCC(O2)C(C)C(=O)OC(C)CC2CCC(O2)C(C)C(=O)O1 (stereo unspecified),nt,nt,nt,4%,nt,nt
CC(C)c1cc2c(c(O)c1O)[C@@]1(C(=O)O)CCCC(C)(C)[C@@H]1CC2,nt,nt,nt,12%,nt,nt
Cc1cccc(Cn2c(=O)n(CC3CCC(C(=O)N4CCC(C)CC4)CC3)c(=O)c3sccc32)c1 (stereo unspecified),nt,16µM*,21µM*,8%,3%,14%
CCOC(=O)[C@]12Cc3cc(Cl)ccc3[C@H]1N(C1CCCCC1)C(=O)c1ccccc12,-114*,2.3µM*,2.3µM*,nt,nt,nt
CCCCCn1c(=O)c(C(=O)Nc2ccccn2)c(O)c2ccccc21,15,4.6µM*,3.7µM*,nt,-10%,13%
